One may read the inhibition as the drop in the measured response relative to a control, in per cent.

The record followed here is PubChem BioAssay.

Several values for one entry are separate records, joined by “and”; a condition that tells them apart may be missing. Equal entries are not always repeated. For part of these data: Entries with a potency or affinity are not part of this list. A structure can be active in one record and inactive in another. Activity calls are given as the source filed them. Unless noted, how the calls were made is not given here.

The nature of assay [1]: compounds altering viability of human ES cells (AID 493140).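 Further: cells exposed to compounds for four days before counting.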 Particulars: human embryonic stem cell survival screen; stronger effect = higher value.
Assay [2] is described as follows: signal quenchers or enhancers, Cy5 substrate/SSB – biochemical, NIH Clinical Collection, E. coli SSB, artefact control for HCV NS3 helicase inhibitor project (AID 743268). Conditions: Cy5-oligo bound E. coli SSB, fluorescence interference.
Assay [3] has as its system Hepatitis C virus NS3 helicase. Nature of the assay: blockers of NS3h binding to DNA – biochemical, fluorescence polarization, NIH Clinical Collection, primary screen (AID 743270). Conditions: NS3 helicase binding to Cy5-dT15 DNA, stronger effect = higher value, concentration not given here. A general note: Polarisation of emitted light reports the rotation of a fluorescent probe.

Assay [4] addresses Single-stranded DNA-binding protein (Escherichia coli (strain K12)) (UniProt P0AGE0). Description: SSB-ssDNA binding inhibitors – biochemical, fluorescence polarization, NIH Clinical Collection, counter-screen for HCV NS3 helicase inhibitor project (AID 743271; in the data active means inhibition above about 28%). Particulars: E. coli SSB-DNA binding, stronger effect = higher value, concentration not given here.
Assay [5] is described as follows: compounds distorting NS3 helicase fluorescence signal – biochemical, NIH Clinical Collection, artefact control for HCV NS3 helicase inhibitor project (AID 743272).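 Further: HCV NS3 helicase with a Cy5 labelled single stranded DNA probe.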 Particulars: fluorescence interference counterscreen, HCV NS3 helicase assay; stronger effect = lower value.
Assay [6] in a line: modulation of C. elegans fzo-1 (AID 1259413).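 Further: fzo-1 mutant C. elegans worms in liquid wells.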 Conditions: C. elegans fzo-1 modulator screen, mean read-out; stronger effect = higher value.
For assay [7], the system named is R275C/beta1. Description: BK channel mutant inhibitors and activators – cell-based, U2OS BacMam, thallium flux, beta subunits, selectivity assay, profiling panel (AID 1259406;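 active means thallium flux through the channel raised or lowered by more than 3 SD from vehicle-only wells, actives on both sides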;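 further: initial slope of Thallos dye fluorescence rise after thallium is added; log ratio against the mean of 0.3% DMSO vehicle wells on the same plate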). Particulars: U2OS BacMam BK variants, at 30 µM.
For assay [8], the system named is R275C/beta2Delta. The description is as above. Particulars: U2OS BacMam BK variants, at 30 µM.
Assay [9] concerns R275C/beta4. The assay is described as above. Particulars: U2OS BacMam BK variants, at 30 µM.
Assay [10] relates to R275C/Slo1WT/beta2. The description is as above. Conditions: U2OS BacMam BK variants, at 30 µM.
The target of assay [11] is Mitogen-activated protein kinase 7 (Homo sapiens) (UniProt Q13164). Description: Gal4-ERK5 driven luciferase induction – cell-based, HTS, primary screen (AID 1508626;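 active means luciferase signal above three times the same-plate solvent-only control wells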;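 further: luciferase driven by Gal4-ERK5 fusion binding five Gal4 sites before minimal TATA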). Conditions: HeLa Gal4-ERK5 transactivation, 18 h, at 5 µM, stronger effect = higher value.
Sequence of Mitogen-activated protein kinase 7 (Homo sapiens) (Q13164 whole entry, looked up, the tested form may be a part): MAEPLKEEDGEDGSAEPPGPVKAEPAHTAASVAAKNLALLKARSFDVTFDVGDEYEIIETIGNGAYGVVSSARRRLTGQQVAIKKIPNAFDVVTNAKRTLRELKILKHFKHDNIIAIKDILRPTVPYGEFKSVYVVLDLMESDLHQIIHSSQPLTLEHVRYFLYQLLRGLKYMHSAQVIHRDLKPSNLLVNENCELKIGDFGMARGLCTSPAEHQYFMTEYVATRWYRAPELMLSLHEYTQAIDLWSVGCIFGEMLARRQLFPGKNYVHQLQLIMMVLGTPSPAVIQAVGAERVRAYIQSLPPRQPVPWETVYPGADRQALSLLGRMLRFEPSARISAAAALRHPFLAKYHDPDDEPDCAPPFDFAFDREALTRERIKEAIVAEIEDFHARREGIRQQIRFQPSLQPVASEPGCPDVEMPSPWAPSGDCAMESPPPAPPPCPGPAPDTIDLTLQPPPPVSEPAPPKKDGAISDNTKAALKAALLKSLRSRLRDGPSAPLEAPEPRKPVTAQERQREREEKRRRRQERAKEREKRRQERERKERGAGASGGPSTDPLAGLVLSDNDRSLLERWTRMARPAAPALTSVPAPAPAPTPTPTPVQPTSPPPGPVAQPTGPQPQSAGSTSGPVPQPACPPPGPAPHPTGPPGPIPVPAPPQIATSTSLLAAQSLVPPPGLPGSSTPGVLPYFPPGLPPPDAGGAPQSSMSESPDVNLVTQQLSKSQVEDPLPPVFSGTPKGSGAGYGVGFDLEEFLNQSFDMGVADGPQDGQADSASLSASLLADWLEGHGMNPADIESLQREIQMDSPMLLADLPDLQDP
Assay [12] in a line: galactose survival enhancers in mitochondrial complex I cybrids – cell-based, galactose medium, ATP luminescence, primary screen (AID 1645843;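 active means z-score of at least 1.8 in each of two replicates, scored against plate mean and spread of sample wells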;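 further: positive z means more ATP and so rescue of galactose-driven cybrid death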). Conditions: complex I mutant cybrid cells, 72 h, stronger effect = higher value.
A short description of assay [13]: blockers of polyQ-driven CASP3 activation – cell-based (AID 1583). Particulars: polyglutamine-induced caspase-3 activation, cell assay; stronger effect = higher value;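 tested at 10 µM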.
The nature of assay [14]: yeast 75Q aggregation reduction – 75Q-TubU reporter (AID 1593). Conditions: Yeast 75Q polyglutamine aggregation reporter.
A short description of assay [15]: restoration of touch response, mutant HTT neurons – whole organism, C. elegans mechanosensory neurons, N-terminal huntingtin (AID 1599). Particulars: C. elegans polyQ-huntingtin mechanosensory neurons, stronger effect = higher value.
Assay [16] in a line: blockers of cytochrome c efflux from mitochondria – biochemical, purified mitochondria (AID 1603).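 Further: mouse liver mitochondria challenged with calcium chloride; signal normalized to the plate average as 100%.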 Conditions: stronger effect = lower value.
Assay [17] in a line: polyglutamine aggregate formation blockers (AID 1604). Particulars: polyglutamine-induced protein aggregation inhibition assay; stronger effect = higher value; tested at 2.5 µM.
Assay [18] is described as follows: glutamate transport activators, MN-1 cells, MN-1 cell line (AID 1612).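 Further: tested at 1 µM final; 0% = mean of DMSO vehicle wells on each plate; positive means more glutamate uptake than control and negative means less.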 Conditions: MN-1 motor neuron cells, stronger effect = higher value.
The nature of assay [19]: 75Q-TubH aggregate inhibition, S. cerevisiae, yeast (AID 1616). Particulars: S. cerevisiae 75Q-TubH polyglutamine aggregation suppression; stronger effect = higher value.
The nature of assay [20]: growth inhibition, single agents and combos, ICB984, cell-based, cisplatin or BGB combos, synergistic combos for chromothripsis tumors (AID 1671451).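 Further: cells exposed for 96 hours before readout; 0% = vehicle DMSO and 100% = killing by high DMSO.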 Conditions: ICB984 medulloblastoma cells, drug combinations, stronger effect = higher value.

In the case of `CCOC(=O)C1=C(C)NC(C)=C(C(=O)OC)C1c1cccc([N+](=O)[O-])c1` (centres undefined), the survival in [1] is 5.33 (inactive). In addition, the fluorescence ratio in assay [2] was 1 (inactive); in assay [5] it was 1.03 (inactive). Also, the inhibition in assay [3] was 4.36% (inactive); in assay [4], 8.37% (inactive). The mean signal in assay [6] is 230 (inactive). The log fold change Tl+ flux is 0.00401 (inactive) in assay [7], -0.0485 (inactive) in [8], -0.023 (inactive) in assay [9] and 0.016 (inactive) in assay [10].
Regarding `CC1(C)O[C@@H]2[C@@H](CO[C@@]3(COS(N)(=O)=O)OC(C)(C)O[C@@H]23)O1`, the values for the fluorescence ratio in assay [2] and in assay [5] were 1.04 (inactive) and 1.02 (inactive), respectively. Moreover, the inhibition was -0.4% (inactive) in assay [3] and -6.26% (inactive) in assay [4]. For the same compound, the mean signal in assay [6] is 229 (inactive). For the same compound, the luciferase signal in assay [11] is 24 AU (inactive). Besides, the z-score in assay [12] is -0.1 (inactive). Also, the log fold change Tl+ flux was 0.0176 (inactive) in assay [7], 0.0245 (inactive) in assay [8], -0.0182 (inactive) in [9] and 0.00527 (inactive) in assay [10].
On to `S=c1nc[nH]c2nc[nH]c12`, for which the inhibition is 26.7% in assay [13]; -1.36% (inactive) in assay [3]; 0.29% (inactive) in assay [4]; -10.3% and -30.1% and -29.5% in assay [20] (BGB IC20 combo, at 0.005 µM); -20.2% and -36.3% and -18.2% in assay [20] (BGB IC40 combo, at 0.005 µM); -14.4% and -4.47% and -23% in assay [20] (BGB IC40 combo, at 0.05 µM). Moreover, the inhibition in assay [20] (at 0.5 µM) is -13.7% (inactive) and -13.9% (inactive) and -17.8% (inactive); in assay [20] (cisplatin combo, at 0.05 µM), -14.4% and -8.61% and -23%; in [20] (cisplatin combo, at 0.5 µM) it was -25.2% and -17.5% and -28.1%; in assay [20] (cisplatin combo, at 5 µM), -3.58% and -36.1% and -37.1%; in assay [20] (measured here: 5 uM single agent, at 5 µM) it was -34.5% and -9.53% and -28.9%. Besides, the score in assay [14] came to 1.45. The same compound yielded a rescue above control in assay [15] of -8.7. In addition, the cytochrome c release ratio in assay [16] stood at 0.93. For the same compound, the inhibition of aggregation in assay [17] came to 66.2%. For the same compound, the glutamate uptake change in assay [18] is 12.1%. The same compound showed an aggregation suppression score in assay [19] of 1.29. In addition, the values for the fluorescence ratio in assay [2] and in [5] were 1.03 (inactive) and 0.99 (inactive), respectively. Moreover, in assay [6], the mean signal is 247 (inactive). The luciferase signal in [11] is 2730 AU (active). Moreover, the z-score in assay [12] was 2.91 (active). The log fold change Tl+ flux in assay [7] was 0.0271 (inactive); in [8], -0.0376 (inactive); in assay [9] it was -0.0907 (inactive); in [10], 0.0711 (inactive).
`CC12CC3CC(C)(C1)CC(N)(C3)C2`: the figures for the inhibition in assay [13], in assay [3] and in assay [4] were 12.5%, -1.36% (inactive) and -0.48% (inactive), respectively. The same compound gave a score in assay [14] of 1.59. In [15], this compound returned a rescue above control of -2.96. Besides, in assay [16], the cytochrome c release ratio came to 1.07. For the same compound, in [17], the inhibition of aggregation turned out to be 35%. The glutamate uptake change in assay [18] was determined as 2.56%. In assay [19], this compound came in with an aggregation suppression score of 1.45. Moreover, the survival in [1] is 11.7 (inactive). In addition, the fluorescence ratio in assay [2] and in [5] was 1.02 (inactive) each time. In addition, the mean signal in [6] was 254 (inactive). Besides, the luciferase signal in assay [11] is 40 AU (inactive). In addition, the z-score in [12] was -0.41 (inactive) and 0.5 (inactive) and -0.635 (inactive). The log fold change Tl+ flux was -0.0595 (inactive) in [7], 0.0488 (inactive) in [8], 0.0101 (inactive) in assay [9] and -0.103 (inactive) in assay [10].
As to `NCCc1ccc(O)c(O)c1`, the figures for the inhibition in [13], in assay [3] and in assay [4] were 12.5%, -5.91% (inactive) and -2% (inactive), respectively. This compound also showed a score in [14] of 1.44. The compound also yielded a rescue above control in [15] of 0.54. Also, the cytochrome c release ratio in assay [16] came out at 0.92. Further, the inhibition of aggregation in [17] was found to be 81.4%. For the same compound, the glutamate uptake change in assay [18] stood at 17.9%. In [19], this compound gave an aggregation suppression score of 1.6. Further, the fluorescence ratio in assay [2] was 0.93 (inactive); in assay [5], 0.96 (inactive). Further, the mean signal in [6] is 263 (inactive). In addition, the luciferase signal in assay [11] is 44 AU (inactive) and 204 AU (active). Further, the z-score in [12] was -1.03 (inactive) and -1.31 (inactive). For the same compound, the log fold change Tl+ flux in [7] was -0.0871 (inactive); in assay [8], 0.0238 (inactive); in [9], 0.0461 (inactive); in [10], 0.00323 (inactive).
